The text below walks through data of ChEMBL document CHEMBL1961873, “Compounds: GSK PKIS; Assays: Nanosyn kinase panel” (2012).

For test [1], the target named is Serine/threonine-protein kinase PAK 6 (Homo sapiens) (UniProt Q9NQU5). The settings on record: at 1 µM.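 Note: values are mean percent inhibition of PAK6 kinase.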
In test [2] the test system is Tyrosine-protein kinase ABL1 (Homo sapiens), P00519 [E255K]. The following applies: at 0.1 µM.
The test system is the same in test [3]. The following applies: at 1 µM.
Test [4] concerns Tyrosine-protein kinase ABL1 (Homo sapiens), P00519 [H396P]. The following applies: at 0.1 µM.
Test [5] shares this test system. The following applies: at 1 µM.
In test [6] the test system is Tyrosine-protein kinase ABL1 (Homo sapiens), P00519 [M351T]. The settings on record: at 0.1 µM.
Test [7] shares this test system. The following applies: at 1 µM.
Test [8] relates to Tyrosine-protein kinase ABL1 (Homo sapiens), P00519 [Q252H]. The following applies: at 0.1 µM.
Test [9] has the same test system. The following applies: at 1 µM.
Test [10] has as its system Tyrosine-protein kinase ABL1 (Homo sapiens), P00519 [T315I]. The following applies: at 0.1 µM.
The test system is the same in test [11]. The following applies: at 1 µM.
Test [12] deals with Tyrosine-protein kinase ABL1 (Homo sapiens), P00519 [Y253F]. The following applies: at 0.1 µM.
Test [13] has the same test system. The settings on record: at 1 µM.
In test [14] the target is Tyrosine-protein kinase ABL1 (Homo sapiens) (UniProt P00519). The settings on record: at 0.1 µM.
For test [15] the target is unchanged. The following applies: at 1 µM.
The target in test [16] is ALK tyrosine kinase receptor (Homo sapiens) (UniProt Q9UM73). The settings on record: at 0.1 µM.
Sequence of ALK tyrosine kinase receptor (Homo sapiens) (Q9UM73 19-1620 limits assumed): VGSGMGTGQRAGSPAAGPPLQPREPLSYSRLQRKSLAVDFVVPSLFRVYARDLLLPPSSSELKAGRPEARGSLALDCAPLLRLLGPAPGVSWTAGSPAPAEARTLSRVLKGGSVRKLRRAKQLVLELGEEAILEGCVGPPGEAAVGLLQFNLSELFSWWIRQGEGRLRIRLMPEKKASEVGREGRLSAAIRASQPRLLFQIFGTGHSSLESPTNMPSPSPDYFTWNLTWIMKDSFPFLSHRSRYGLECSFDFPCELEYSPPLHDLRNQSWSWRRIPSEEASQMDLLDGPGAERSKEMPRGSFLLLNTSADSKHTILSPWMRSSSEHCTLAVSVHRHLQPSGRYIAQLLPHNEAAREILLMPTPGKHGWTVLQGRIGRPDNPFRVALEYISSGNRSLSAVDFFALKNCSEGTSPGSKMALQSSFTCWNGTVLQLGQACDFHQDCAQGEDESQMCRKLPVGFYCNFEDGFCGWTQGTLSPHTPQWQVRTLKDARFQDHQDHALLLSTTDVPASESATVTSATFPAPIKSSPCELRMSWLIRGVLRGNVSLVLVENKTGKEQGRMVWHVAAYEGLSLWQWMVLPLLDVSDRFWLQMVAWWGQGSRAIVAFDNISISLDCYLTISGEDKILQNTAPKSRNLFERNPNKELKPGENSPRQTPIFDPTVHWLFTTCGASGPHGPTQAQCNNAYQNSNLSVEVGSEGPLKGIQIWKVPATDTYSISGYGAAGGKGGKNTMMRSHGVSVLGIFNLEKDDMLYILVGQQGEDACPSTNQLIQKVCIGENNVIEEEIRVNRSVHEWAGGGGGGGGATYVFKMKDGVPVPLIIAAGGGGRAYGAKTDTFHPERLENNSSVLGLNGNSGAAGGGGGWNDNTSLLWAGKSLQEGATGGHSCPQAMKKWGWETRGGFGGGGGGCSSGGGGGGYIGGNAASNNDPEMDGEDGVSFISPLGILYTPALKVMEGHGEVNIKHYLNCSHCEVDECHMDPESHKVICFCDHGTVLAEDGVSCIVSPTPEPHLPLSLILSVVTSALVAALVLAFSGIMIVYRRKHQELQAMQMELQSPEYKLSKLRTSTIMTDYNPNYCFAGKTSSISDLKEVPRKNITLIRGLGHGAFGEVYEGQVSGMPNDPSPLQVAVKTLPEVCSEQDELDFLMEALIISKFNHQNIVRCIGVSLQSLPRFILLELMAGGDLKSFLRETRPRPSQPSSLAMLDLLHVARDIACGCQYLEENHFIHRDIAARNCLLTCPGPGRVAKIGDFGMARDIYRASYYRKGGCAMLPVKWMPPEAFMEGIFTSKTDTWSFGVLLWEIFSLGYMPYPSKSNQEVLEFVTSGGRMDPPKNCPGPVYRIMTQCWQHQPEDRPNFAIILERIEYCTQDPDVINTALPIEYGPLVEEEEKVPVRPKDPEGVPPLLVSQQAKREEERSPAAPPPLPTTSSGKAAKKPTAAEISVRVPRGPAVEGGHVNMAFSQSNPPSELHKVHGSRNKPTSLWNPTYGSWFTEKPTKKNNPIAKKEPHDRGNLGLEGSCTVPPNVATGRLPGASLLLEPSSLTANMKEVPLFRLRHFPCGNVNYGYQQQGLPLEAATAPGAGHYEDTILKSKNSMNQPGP
Test [17] shares this target. The following applies: at 1 µM.
In test [18] the target is Tyrosine-protein kinase ABL2 (Homo sapiens) (UniProt P42684). The settings on record: at 0.1 µM.
Sequence of Tyrosine-protein kinase ABL2 (Homo sapiens) (P42684 whole entry): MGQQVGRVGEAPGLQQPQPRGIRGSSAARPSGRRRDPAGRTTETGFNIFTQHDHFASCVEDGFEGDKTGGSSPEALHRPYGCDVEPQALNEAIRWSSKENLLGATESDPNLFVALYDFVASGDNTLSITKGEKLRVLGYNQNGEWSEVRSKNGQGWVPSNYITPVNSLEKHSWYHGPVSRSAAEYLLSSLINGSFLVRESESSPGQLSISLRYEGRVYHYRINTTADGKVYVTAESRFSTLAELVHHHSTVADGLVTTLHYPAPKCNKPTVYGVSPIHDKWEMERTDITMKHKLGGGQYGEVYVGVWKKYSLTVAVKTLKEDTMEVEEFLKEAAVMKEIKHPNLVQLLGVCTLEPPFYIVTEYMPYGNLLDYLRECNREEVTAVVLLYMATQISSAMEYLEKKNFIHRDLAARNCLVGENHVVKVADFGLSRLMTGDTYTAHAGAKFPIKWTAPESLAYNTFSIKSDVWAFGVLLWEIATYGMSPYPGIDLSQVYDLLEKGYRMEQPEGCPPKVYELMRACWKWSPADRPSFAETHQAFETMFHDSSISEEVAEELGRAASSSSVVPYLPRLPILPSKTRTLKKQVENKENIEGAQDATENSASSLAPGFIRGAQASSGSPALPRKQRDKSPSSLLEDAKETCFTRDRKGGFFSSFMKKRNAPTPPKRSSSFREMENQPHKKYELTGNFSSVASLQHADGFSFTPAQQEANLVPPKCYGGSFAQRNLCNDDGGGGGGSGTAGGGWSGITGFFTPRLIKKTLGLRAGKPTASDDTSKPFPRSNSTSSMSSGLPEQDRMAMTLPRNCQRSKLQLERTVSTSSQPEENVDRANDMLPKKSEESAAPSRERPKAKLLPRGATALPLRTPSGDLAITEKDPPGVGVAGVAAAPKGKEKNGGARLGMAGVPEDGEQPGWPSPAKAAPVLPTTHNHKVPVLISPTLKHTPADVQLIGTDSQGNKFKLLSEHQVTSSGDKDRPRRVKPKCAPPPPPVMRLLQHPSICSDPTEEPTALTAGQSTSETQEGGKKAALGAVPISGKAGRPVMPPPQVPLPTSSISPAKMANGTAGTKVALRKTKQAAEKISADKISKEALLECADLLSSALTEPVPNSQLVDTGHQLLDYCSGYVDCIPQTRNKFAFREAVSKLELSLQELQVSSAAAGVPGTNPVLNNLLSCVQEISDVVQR
Test [19] shares this target. The settings on record: at 1 µM.
Test [20] concerns the target Tyrosine-protein kinase receptor UFO (Homo sapiens) (UniProt P30530). The settings on record: at 0.1 µM.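 Note: values are mean percent inhibition of AXL from the GSK PKIS screen.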

Sequence of Tyrosine-protein kinase receptor UFO (Homo sapiens) (P30530 whole entry): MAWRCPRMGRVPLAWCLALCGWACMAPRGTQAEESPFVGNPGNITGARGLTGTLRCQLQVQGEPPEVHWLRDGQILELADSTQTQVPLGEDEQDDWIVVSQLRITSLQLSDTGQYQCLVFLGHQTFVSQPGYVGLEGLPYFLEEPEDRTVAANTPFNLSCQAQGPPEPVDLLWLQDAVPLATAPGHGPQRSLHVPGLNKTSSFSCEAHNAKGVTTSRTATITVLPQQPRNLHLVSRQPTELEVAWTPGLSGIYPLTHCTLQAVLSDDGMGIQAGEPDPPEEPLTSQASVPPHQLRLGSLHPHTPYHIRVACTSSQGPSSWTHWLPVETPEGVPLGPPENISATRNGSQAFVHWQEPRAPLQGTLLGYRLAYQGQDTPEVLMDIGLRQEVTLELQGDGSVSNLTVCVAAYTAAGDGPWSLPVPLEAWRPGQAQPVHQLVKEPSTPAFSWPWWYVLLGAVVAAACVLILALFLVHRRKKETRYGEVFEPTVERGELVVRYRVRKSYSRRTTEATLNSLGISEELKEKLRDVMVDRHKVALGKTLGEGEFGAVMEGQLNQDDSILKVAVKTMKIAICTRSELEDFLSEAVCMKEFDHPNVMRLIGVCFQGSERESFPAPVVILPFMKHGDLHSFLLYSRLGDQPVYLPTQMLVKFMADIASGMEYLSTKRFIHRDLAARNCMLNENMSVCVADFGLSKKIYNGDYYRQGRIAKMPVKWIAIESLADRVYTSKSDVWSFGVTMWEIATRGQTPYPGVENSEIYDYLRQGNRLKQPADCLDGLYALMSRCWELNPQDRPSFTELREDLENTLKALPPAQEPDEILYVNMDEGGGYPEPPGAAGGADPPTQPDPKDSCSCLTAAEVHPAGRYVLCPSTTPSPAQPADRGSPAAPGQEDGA
Sequence of Serine/threonine-protein kinase PAK 6 (Homo sapiens) (Q9NQU5 whole entry, looked up): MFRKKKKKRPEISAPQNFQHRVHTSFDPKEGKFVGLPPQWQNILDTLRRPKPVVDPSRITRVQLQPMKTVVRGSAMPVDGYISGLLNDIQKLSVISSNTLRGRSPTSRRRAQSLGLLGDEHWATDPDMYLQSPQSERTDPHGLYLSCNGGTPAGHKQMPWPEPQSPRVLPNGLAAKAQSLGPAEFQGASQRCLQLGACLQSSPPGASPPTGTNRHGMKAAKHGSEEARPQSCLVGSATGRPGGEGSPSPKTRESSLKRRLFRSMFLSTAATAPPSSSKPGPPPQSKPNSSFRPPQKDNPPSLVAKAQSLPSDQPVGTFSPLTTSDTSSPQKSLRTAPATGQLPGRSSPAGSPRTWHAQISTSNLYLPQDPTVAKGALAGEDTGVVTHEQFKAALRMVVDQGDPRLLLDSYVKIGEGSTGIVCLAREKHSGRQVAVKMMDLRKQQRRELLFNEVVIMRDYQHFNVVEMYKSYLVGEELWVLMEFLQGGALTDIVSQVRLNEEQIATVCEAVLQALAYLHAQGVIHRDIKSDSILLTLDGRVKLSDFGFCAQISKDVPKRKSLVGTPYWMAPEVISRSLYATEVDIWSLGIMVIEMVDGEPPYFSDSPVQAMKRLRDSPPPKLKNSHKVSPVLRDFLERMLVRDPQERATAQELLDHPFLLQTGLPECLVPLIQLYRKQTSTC

In the case of `NC(=O)c1sc(-n2cnc3cc(C(F)(F)F)ccc32)cc1OCc1ccccc1Br`, the inhibition in test [1] turned out to be 0.31%; in test [2], 2.61%; in test [3] it was 3.23%; in test [4], 3.11%; in test [5], 3.6%; in [6], 2.27%. The inhibition was 2.72% in test [7]; 1.81% in test [8]; 2.64% in test [9]; 1.04% in [10]; 1.66% in test [11]; 4.14% in [12]. Besides, the inhibition in test [13] is 4.68%; in [14], 3.16%; in test [15], 3.85%; in test [16], 1.22%; in test [17], 1.22%; in test [18], 2.86%. In addition, the inhibition in [19] is 4.58%; in [20], -0.22%.

Consider `Cc1cc(-c2ccco2)cc(C)c1/C=C/c1cncc(-c2nn[nH]n2)c1`, for which the inhibition in test [1] is 3.04%; in test [2], 0.2%; in test [3], 2.01%; in test [4], 1.54%; in [5], 4.02%; in test [6] it was 3.02%. Besides, the inhibition in [7] is 4.16%; in test [8], 1.99%; in test [9] it was 4.16%; in [10], 0.41%; in test [11], 2.45%; in test [12], 1.92%. Moreover, the inhibition in test [13] was 4.15%; in test [14], 2.83%; in [15], 4.58%; in test [16] it was 2.41%; in [17], 2.74%; in test [18], 2.77%. For the same molecule, the figures for the inhibition in test [19] and in [20] were 8.69% and 0.06%, respectively.

`CCn1c(-c2nonc2N)nc2c(C#CC(C)(C)O)ncc(OCC3CCNCC3)c21`: the inhibition in [1] was 69.3%; in [2], -0.11%; in test [3], 4.95%; in test [4], 1.89%; in test [5], 4.52%; in [6], -1.14%. The inhibition was 5.41% in [7]; 1.06% in [8]; 3.85% in [9]; 0.9% in test [10]; 4.1% in [11]; 2.44% in test [12]. Also, the inhibition in [13] is 5.73%; in [14] it was -2.19%; in test [15] it was 2.09%; in test [16], -2.65%; in [17], 0.19%; in test [18], -1.08%. Further, the figures for the inhibition in test [19] and in [20] were -2.22% and -2.5%, respectively.

Consider `COc1cc2c(cc1Nc1nc(Nc3ccsc3C(N)=O)c3cc[nH]c3n1)N(C(=O)CN(C)C)CCC2`, for which the inhibition in [1] was 5.48%; in test [4], -3.59%; in [5] it was -0.29%; in test [6], 1.67%; in test [7] it was 3.14%; in [8], 1.29%. In addition, the inhibition in test [9] was found to be 3.2%; in test [10], 0.06%; in test [11], 2.06%; in test [12] it was 1.77%; in test [13], 5.17%; in test [14] it was 1.69%. Also, the inhibition in test [15] was determined as 3.88%; in test [16] it was 83.9%; in test [17] it was 85.4%; in test [18], 5.49%; in [19], 8.21%; in test [20], 22.9%.

Take `COc1cc(C=NNc2ncnc3c2cnn3Cc2ccccc2)ccc1O`: the inhibition in test [1] was -8.83%; in [2], 32.5%; in [3] it was 82.7%; in [4] it was 52.3%; in [5], 90%; in test [6], 54.1%. Besides, the inhibition in test [7] was determined as 89.2%; in test [8], 57.7%; in test [9] it was 92.2%; in test [10], 12.6%; in [11], 61.6%; in [12] it was 52.2%. The inhibition in [13] was 90.8%; in [14], 40.6%; in test [15] it was 71.9%; in test [16] it was -4.96%; in test [17], -2.43%; in [18], 20.3%. Further, the inhibition came to 49.2% in test [19] and 5.07% in test [20].

For the molecule `CCn1c(-c2nonc2N)nc2c(C#CC(C)(C)O)ncc(OC[C@@H]3CCCN3)c21`, the inhibition is 58.4% in [1]; -0.36% in test [2]; -0.79% in test [3]; 1.51% in [4]; 6.5% in test [5]; -0.07% in test [6]. Also, the inhibition in [7] was 1.33%; in test [8], 1.26%; in test [9], -0.4%; in [10], 0.19%; in test [11], 0.65%; in test [12], 0.65%. The inhibition is -0.13% in test [13]; 1.81% in [14]; -0.45% in test [15]; -0.46% in test [16]; 1.45% in test [17]; 1.42% in [18]. Besides, the inhibition was determined as 2.28% in [19] and 0.65% in [20].

On to `CCn1c(-c2nonc2N)nc2c(C#CCN)ncc(OCCCN)c21`, for which the inhibition in test [1] is 2.6%; in test [2] it was -4.53%; in test [3], -4.45%; in test [4], -4.29%; in [5], -0.59%; in [6], -1.57%. Besides, the inhibition in test [7] is 1.28%; in test [8] it was -2.52%; in test [9], 0.94%; in test [10] it was -2.53%; in [11], 1.94%; in test [12], -2.47%. Besides, the inhibition in [13] is -2.94%; in test [14], 1.03%; in [15], 2.03%; in [16], -6.6%; in test [17], -0.9%; in [18], -2.47%. Further, the inhibition in test [19] was -0.76%; in [20], 7.73%.

`NS(=O)(=O)c1ccc(-c2ccc3c(NC(=O)C4CC4)n[nH]c3c2)cc1`: the inhibition turned out to be 9.03% in test [1]; 2.79% in test [2]; 7.46% in [3]; 4.05% in test [4]; 17.1% in test [5]; 3.23% in test [6]. The inhibition was 16.9% in [7]; 6.44% in [8]; 8.2% in test [9]; 5.41% in test [10]; 15.1% in test [11]; 4.41% in [12]. Also, the inhibition in [13] was determined as 8.81%; in test [14], 8.32%; in test [15], 14.2%; in test [16] it was 2.73%; in [17] it was 3.11%; in test [18], 6.43%. For the same molecule, the inhibition is 7.09% in [19] and -4.27% in [20].

Consider `COc1cccc(COc2cc(-n3cnc4ccccc43)sc2C(N)=O)c1`, for which the inhibition is -1.23% in [1]; -0.78% in test [2]; -0.15% in [3]; -1.23% in test [4]; 3.19% in test [5]; -1.62% in test [6]. The inhibition in test [7] is 2.97%; in test [8], -0.55%; in test [9], 3.14%; in test [10], -1.92%; in [11], 0.66%; in [12], -1.91%. For the same molecule, the inhibition in test [13] is 2.67%; in [14] it was -2.41%; in [15] it was 0.81%; in [16], -0.33%; in test [17] it was 2.9%; in test [18], -0.24%. Further, the inhibition in test [19] was found to be 0.86%; in [20], 0.14%.

Consider `Fc1ccc(-c2ncn(C3CCNCC3)c2-c2ccnc(Oc3ccccc3)n2)cc1`, for which the inhibition was -6.64% in test [1]; -0.56% in test [2]; 1.05% in [3]; 2.03% in [4]; 1.85% in test [5]; -0.31% in [6]. Besides, the inhibition is -0.15% in test [7]; 1.55% in test [8]; 2.19% in test [9]; -0.76% in [10]; -0.9% in test [11]; 1.35% in test [12]. In addition, the inhibition in test [13] is 2.58%; in test [14] it was -2.46%; in test [15], -4.75%; in test [16], -2.73%; in test [17], -0.15%; in [18], -2.93%. The results for the inhibition in test [19] and in test [20] were -3.16% and -4.72%, respectively.

For `CCn1c(-c2nonc2N)nc2c(C#CC(C)(C)O)nc(O[C@@H](CN)c3ccccc3)cc21`, the inhibition was 67.6% in [1]; -0.39% in test [2]; -0.58% in test [3]; -0.59% in [4]; -0.29% in test [5]; 0.75% in [6]. The inhibition is 5.14% in [7]; -0.46% in [8]; 0.03% in [9]; 1.03% in test [10]; 4.28% in test [11]; -0.01% in [12]. Also, the inhibition was found to be 0.57% in [13]; 0.27% in test [14]; 5.55% in test [15]; 0.41% in test [16]; 19.6% in test [17]; 1.15% in test [18]. The values for the inhibition in [19] and in test [20] were 6.91% and 1.96%, respectively.

Consider `COc1cccc(-n2ncc3c(N/N=C/c4ccncc4)ncnc32)c1`, for which the inhibition was -8.53% in [1]; 77% in [2]; 93.9% in test [3]; 82.9% in test [4]; 94.9% in [5]; 82.3% in test [6]. Further, the inhibition in test [7] worked out at 94%; in test [8] it was 87.2%; in test [9] it was 95.7%; in test [10] it was 42.4%; in [11], 85.2%; in test [12], 84.5%. In addition, the inhibition in test [13] is 94.9%; in test [14] it was 69.3%; in test [15], 89%; in [16], 3.94%; in test [17] it was 7.96%; in [18], 47.8%. Besides, the inhibition is 82.8% in test [19] and -5.41% in [20].

As for `Nc1nonc1-c1nc2cnccc2n1C1CCCCC1`, the inhibition in [1] is -4.16%; in [2], -1.63%; in test [3] it was -0.67%; in test [4] it was -1.2%; in [5] it was -0.69%; in test [6], 1.15%. Also, the inhibition in [7] was 3.69%; in [8], -2.14%; in [9], 1.64%; in test [10] it was -1.05%; in [11], -0.01%; in test [12], -0.51%. Moreover, the inhibition was 2.63% in test [13]; -0.08% in [14]; 7.12% in test [15]; -2.37% in test [16]; 2.16% in test [17]; 1.35% in test [18]. Further, the figures for the inhibition in test [19] and in test [20] were 3.74% and 4.13%, respectively.

For `NS(=O)(=O)c1ccc(N/C=C2\C(=O)Nc3ccc4ncsc4c32)cc1`, the inhibition was -3.07% in test [1]; 3.53% in test [2]; 21.2% in test [3]; 7.89% in test [4]; 31.5% in test [5]; 5.55% in test [6]. Moreover, the inhibition in [7] worked out at 30.6%; in test [8], 9.38%; in [9], 38.7%; in test [10] it was 6.29%; in [11] it was 41.1%; in test [12], 5.62%. For the same molecule, the inhibition in test [13] turned out to be 32.9%; in [14], 8.9%; in test [15], 32.9%; in test [16] it was 4.55%; in [17], 15.1%; in [18], 5.92%. For the same molecule, the inhibition in [19] is 21.8%; in [20] it was -3.83%.

The term inhibition denotes the relative decrease from the control value, in per cent.
